Experimental data as given in ChEMBL document CHEMBL5308504, “Tm Shift (DSF) assay results for EUbOPEN Chemogenomics Library” (2023).
Values joined by “and” are separate entries in the source; they are usually repeats but may differ in a detail not shown here. Equal entries are not always repeated.

Experiments:
Details in all cases: Compound concentration 20.0 uM, Protein concentration 2.0 uM, Result type QC Liability
[1] = biological target: Tyrosine-protein kinase ABL1 (Homo sapiens) (UniProt P00519)
[2] = biological target: Cyclin-dependent kinase 2 (Homo sapiens) (UniProt P24941)
[3] = biological target: Casein kinase I isoform delta (Homo sapiens) (UniProt P48730)
[4] = biological target: Glycogen synthase kinase-3 beta (Homo sapiens) (UniProt P49841)
[5] = biological target: Mitogen-activated protein kinase 1 (Homo sapiens) (UniProt P28482)
[6] = biological target: T1, Aurora kinase A (Homo sapiens) (UniProt O14965)
T1 sequence (whole entry): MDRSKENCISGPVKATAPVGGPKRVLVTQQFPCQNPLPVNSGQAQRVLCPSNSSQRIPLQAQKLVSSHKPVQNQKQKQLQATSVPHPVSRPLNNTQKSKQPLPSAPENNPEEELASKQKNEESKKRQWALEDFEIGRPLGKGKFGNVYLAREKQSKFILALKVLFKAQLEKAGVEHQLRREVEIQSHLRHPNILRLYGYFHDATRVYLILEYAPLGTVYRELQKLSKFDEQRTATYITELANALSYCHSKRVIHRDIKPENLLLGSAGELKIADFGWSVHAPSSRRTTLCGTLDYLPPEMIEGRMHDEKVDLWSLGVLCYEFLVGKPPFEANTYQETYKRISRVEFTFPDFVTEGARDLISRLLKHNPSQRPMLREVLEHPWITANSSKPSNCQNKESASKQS

Chain of Casein kinase I isoform delta (Homo sapiens) (P48730 whole entry, looked up, canonical isoform): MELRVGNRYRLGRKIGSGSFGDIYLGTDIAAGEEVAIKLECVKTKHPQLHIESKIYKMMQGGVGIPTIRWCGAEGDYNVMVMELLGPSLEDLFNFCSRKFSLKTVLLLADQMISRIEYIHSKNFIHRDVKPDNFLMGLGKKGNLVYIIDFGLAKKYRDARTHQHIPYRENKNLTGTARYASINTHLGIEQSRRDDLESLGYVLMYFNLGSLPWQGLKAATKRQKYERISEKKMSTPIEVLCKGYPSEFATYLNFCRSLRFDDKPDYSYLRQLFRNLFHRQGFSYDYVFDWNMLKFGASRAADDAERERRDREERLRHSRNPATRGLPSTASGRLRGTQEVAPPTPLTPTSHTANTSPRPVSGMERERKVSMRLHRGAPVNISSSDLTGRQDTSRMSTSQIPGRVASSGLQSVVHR
Chain of Tyrosine-protein kinase ABL1 (Homo sapiens) (P00519 whole entry): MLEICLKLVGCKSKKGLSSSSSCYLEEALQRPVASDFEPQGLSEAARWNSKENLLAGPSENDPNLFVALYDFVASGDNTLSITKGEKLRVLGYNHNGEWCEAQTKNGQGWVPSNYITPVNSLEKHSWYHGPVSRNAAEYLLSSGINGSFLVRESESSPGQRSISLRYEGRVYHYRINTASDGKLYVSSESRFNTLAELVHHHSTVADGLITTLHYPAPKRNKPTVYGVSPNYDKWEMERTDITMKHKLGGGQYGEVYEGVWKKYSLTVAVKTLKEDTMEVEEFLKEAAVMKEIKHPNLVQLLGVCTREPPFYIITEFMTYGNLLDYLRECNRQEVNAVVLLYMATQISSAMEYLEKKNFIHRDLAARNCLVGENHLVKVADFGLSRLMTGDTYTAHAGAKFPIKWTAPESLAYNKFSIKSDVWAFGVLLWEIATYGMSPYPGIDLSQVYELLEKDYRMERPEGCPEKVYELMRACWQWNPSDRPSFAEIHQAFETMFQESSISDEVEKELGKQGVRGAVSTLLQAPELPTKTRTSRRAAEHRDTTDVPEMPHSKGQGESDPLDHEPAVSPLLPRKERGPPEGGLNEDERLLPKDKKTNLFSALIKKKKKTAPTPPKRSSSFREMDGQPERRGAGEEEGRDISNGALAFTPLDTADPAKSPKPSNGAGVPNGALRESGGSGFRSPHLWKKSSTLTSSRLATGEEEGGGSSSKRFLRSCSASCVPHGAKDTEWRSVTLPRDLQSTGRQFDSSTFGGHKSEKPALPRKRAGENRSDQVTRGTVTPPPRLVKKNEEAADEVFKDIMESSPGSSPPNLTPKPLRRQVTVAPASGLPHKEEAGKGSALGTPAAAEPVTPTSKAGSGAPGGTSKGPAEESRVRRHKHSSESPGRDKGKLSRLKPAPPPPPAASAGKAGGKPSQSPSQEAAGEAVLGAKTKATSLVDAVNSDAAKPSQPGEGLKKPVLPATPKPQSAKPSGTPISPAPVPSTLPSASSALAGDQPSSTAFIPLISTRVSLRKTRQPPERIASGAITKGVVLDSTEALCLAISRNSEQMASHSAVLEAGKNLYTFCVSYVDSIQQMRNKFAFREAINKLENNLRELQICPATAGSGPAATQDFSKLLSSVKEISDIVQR
Chain of Glycogen synthase kinase-3 beta (Homo sapiens) (P49841 whole entry, looked up): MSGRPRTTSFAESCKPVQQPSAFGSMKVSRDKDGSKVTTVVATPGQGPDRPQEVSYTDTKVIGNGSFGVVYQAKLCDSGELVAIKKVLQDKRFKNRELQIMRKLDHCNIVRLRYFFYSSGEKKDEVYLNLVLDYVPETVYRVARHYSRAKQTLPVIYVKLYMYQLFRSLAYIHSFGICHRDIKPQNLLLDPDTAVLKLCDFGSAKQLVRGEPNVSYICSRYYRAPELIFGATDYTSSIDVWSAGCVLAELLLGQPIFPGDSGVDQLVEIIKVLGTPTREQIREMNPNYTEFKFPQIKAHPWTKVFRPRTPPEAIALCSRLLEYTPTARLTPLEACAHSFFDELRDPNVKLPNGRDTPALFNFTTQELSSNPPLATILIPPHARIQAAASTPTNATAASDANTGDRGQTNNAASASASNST
Chain of Mitogen-activated protein kinase 1 (Homo sapiens) (P28482 whole entry): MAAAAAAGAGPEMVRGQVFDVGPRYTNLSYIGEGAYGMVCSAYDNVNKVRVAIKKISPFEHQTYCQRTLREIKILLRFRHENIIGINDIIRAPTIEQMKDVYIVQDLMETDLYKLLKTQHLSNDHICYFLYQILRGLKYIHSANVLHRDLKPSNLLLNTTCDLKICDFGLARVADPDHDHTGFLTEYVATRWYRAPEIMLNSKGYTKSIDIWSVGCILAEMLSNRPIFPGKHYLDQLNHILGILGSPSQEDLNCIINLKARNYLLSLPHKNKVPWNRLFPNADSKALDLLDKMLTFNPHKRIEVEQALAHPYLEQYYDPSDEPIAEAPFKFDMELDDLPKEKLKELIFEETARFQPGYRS

SMILES | ΔTm [1] | ΔTm [2] | ΔTm [3] | ΔTm [4] | ΔTm [5] | ΔTm [6]
COc1ccc(Br)cc1S(=O)(=O)NC(=O)/C=C/c1cc(Cl)ccc1Cc1ccc2ccccc2c1 | -0.6 °C | -1.22 °C | -6.17 °C | -2.44 °C | -4.21 °C | -3.37 °C
CCCCc1c(-c2ccccc2)nc(N)nc1-c1ccc(OCc2ccccc2)c(F)c1F | -0.08 °C | -0.31 °C | -3.97 °C | -3.51 °C | 0 °C | -1.37 °C
COc1cc(N[C@@H]2CCCC[C@]2(O)C(F)(F)F)ccc1F | 0.29 °C | 0.72 °C | 0.65 °C | -0.31 °C | 0.4 °C | -1.49 °C
N#C/C(=C\c1ccc(O)c(O)c1)C(=O)OCCc1cccs1 | 2.18 °C | 1.1 °C | 2.15 °C | 0.01 °C | 0.37 °C | 4.16 °C
Nc1nccc(-c2c(-c3ccc(F)cc3)ncn2C2CCN(Cc3ccon3)CC2)n1 | 0.7 °C | 0.23 °C | 10.1 °C | 6.87 °C | 0.36 °C | -0.88 °C
CN(C)[C@H]1CCc2nc(NC(=O)c3cccc(Cn4cc(-c5ccc(C#N)cc5)cn4)c3)sc2C1 | 0.14 °C | 0.68 °C | 0.36 °C | 0.72 °C | 0.35 °C | 0.61 °C
C[C@H]1CN(C2COC2)CCN1c1ccc(Nc2cc(-c3ccnc(N4CCn5c(cc6c5CC(C)(C)C6)C4=O)c3CO)cn(C)c2=O)nc1 | 3.14 °C | -0.09 °C | 0.48 °C | -0.54 °C | -0.67 °C | 1.75 °C
COc1ccc(C(F)(F)F)cc1NC(=O)Nc1ccc(Oc2cc(C)nc(N)n2)c2ccccc12 | 5.29 °C | 1.11 °C | 0.31 °C | 1.99 °C | 0.06 °C | -0.77 °C
CNC(=O)c1ccc2c(c1)ncn2-c1ccc(CC(=O)OC(C)(C)C)cc1 | 4.4 °C | 0.07 °C | -0.01 °C | -0.5 °C | 0.2 °C | 0.99 °C
CS(=O)(=O)NC(=O)CCC/C=C\C[C@H]1C(=O)C[C@@H](O)[C@@H]1/C=C/[C@@H](O)COc1ccccc1 | -0.33 °C | 0.46 °C | -0.2 °C | 0.54 °C | 0.01 °C | -0.19 °C
Cc1cc(C)nc(Nc2ncc(C(=O)NCCc3c(C)[nH]c4ccccc34)cn2)c1 | -0.23 °C | 0.75 °C | -0.55 °C | -2.26 °C | -0.02 °C | 0.27 °C
CCn1c(-c2nonc2N)nc2cncc(C(=O)N3CC[C@H](N)C3)c21 | -0.16 °C | 0.25 °C | 0.4 °C | 6 °C | 0.69 °C | 0.77 °C
CCOc1ccc(S(=O)(=O)Nc2ccc(Cl)cc2C#Cc2cnc(C(=O)O)cc2OC)c2ncccc12 | -0.94 °C | -1.65 °C | -1.46 °C | -1.14 °C | -0.06 °C | -2.25 °C
C=CC(=O)Nc1cccc(C(=O)Nc2ccc(Nc3cc(-c4c(-c5ccc(F)cc5)nc(SC)n4C)ccn3)cc2)c1 | 2.33 °C | -0.01 °C | 3.17 °C | -0.32 °C | 0.35 °C | 1.08 °C
CCc1cc2c(cc1N1CCC(N3CCOCC3)CC1)C(C)(C)c1[nH]c3cc(C#N)ccc3c1C2=O | 0.88 °C | 1.02 °C | 0.16 °C | 0.18 °C | 0.1 °C | -0.02 °C
CC(C)N(C(=O)C1CCOCC1)c1cc(F)c(Oc2ncc(Cn3nccn3)cc2C(F)(F)F)cc1C(=O)O | -0.75 °C | 0.2 °C | 0.07 °C | -0.83 °C | -0.07 °C | -0.1 °C
Cc1nsc(Nc2cnc(C(F)(F)F)cn2)c1C(=O)Nc1ccc(O[C@H]2CCCN(CC(F)(F)F)C2)nc1 | 0.72 °C | 1.68 °C | 0 °C | -3.09 °C | 0 °C | 2.24 °C
Cc1cc(CN(CC(=O)Nc2ccc(Cl)cc2Cl)C2CCCCC2)ccc1OCC(=O)O | -1.67 °C | -2.21 °C | -0.47 °C | -3.13 °C | -1.06 °C | -2 °C
Cc1cc2c(-c3ccco3)cnc(N[C@H]3CCN(C)C[C@@H]3C(=O)NC3CCCCC3)c2[nH]c1=O | 0.25 °C | 0.22 °C | 0.37 °C | -0.67 °C | 0.2 °C | -1.37 °C
CNC(=O)c1c(F)cccc1Nc1nc(Nc2cc3c(cc2OC)CCN3C(=O)CN(C)C)nc2[nH]ccc12 | -0.29 °C | 0.06 °C | 1.14 °C | -0.64 °C | 1 °C | 0.07 °C
C=CC(=O)Nc1cccc(C)c1Nc1ncc2cc(-c3c(Cl)c(OC)cc(OC)c3Cl)ccc2n1 | 0.49 °C | 0.87 °C | 0.34 °C | -1.24 °C | -3.69 °C | -2.08 °C
COc1cccc(-c2c(C)c(Cc3c(F)cccc3C(F)(F)F)c3n(c2=O)[C@@H]([C@@H](N)c2ccccc2)CS3)c1F | -0.84 °C | -0.89 °C | -2.7 °C | -0.72 °C | -2.02 °C | -0.62 °C
CN(C)C(=O)c1sc2nc(N3CCC(S(C)(=O)=O)CC3)cc(C(F)(F)F)c2c1N | -0.62 °C and 1 °C | 0.58 °C and 0.19 °C | 0.2 °C and 0.17 °C | -0.24 °C and -0.54 °C | -0.76 °C and 0.56 °C | -0.67 °C and 0 °C
O[C@]1(C(F)(F)F)CCCC[C@H]1Nc1ccc(F)cc1 | 0.25 °C | 1.15 °C | 0.07 °C | -0.77 °C | 0.26 °C | 0.42 °C
